Compound activity (PubChem BioAssay)
HCV inh: inhibitors of hepatitis C virus infection; 340,000 compounds, 3.4% hits; AID 651820; Huh7.5.1 HCVcc-Cre infection, luciferase reporter, 44 h; Potency, µM (series often up to 41.8 µM), for inactives: at the highest dose activity change, negative = inhibition, most hits filed as inhibitors; active means well fitted inhibition curve with a large enough effect; inconclusive means small, poorly fitted or top-dose-only effect, or another doubt; inactive means no such curve, though single readings can be large or run the other way; further: potency means the concentration at half of the fitted maximal effect
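Cells (1,000/well) were plated 4 h before compound, then infected with HCVcc-Cre virus (~0.5 moi). After 44 h further culture, infection was read as luciferase luminescence following a 15 min substrate incubation at room temperature.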
VACV Venus inh: inhibitors of vaccinia virus (Venus reporter); Vaccinia virus Venus reporter expression, fluorescence; Potency, µM (top dose mostly 36.5 µM), inactives show at the top dose activity change, negative = inhibition, most hits filed as inhibitors; 330,000 compounds, 0.46% hits; calls by dose curve; tested in A549 cells; further: potency means the concentration at half of the fitted maximal effect; nearly all actives have a fitted effect of over 30% in size
Lassa entry inh: blocks Lassa virus binding to or entry into cells. 300,000 compounds, 1.2% hits. Potency, µM (highest dose often 37.9 µM), for inactives: at the top dose activity change, negative = inhibition, actives largely listed as inhibitors. Lassa virus pseudotype entry inhibition, cell reporter; calls by dose curve; tested in HEK293 cells; further: potency means the concentration at half of the fitted maximal effect; nearly all actives have a fitted effect of over 50% in size
Marburg entry inh: inhibitors of Marburg virus binding or cell entry; AID 540276; 300,000 compounds, 1.8% hits; Marburg virus pseudotyped entry inhibition, cell reporter; Potency, µM (series often up to 37.8 µM), inactives show at the highest dose activity change, negative = inhibition, actives largely listed as inhibitors; calls by dose curve; tested in HEK293 cells; further: potency means the concentration at half of the fitted maximal effect
HCMV antiviral: blocks human cytomegalovirus replication; HFF cells, HCMV-luciferase reporter, 72 h; stronger effect = lower value; activity change, negative = inhibition, % at 57.5 µM; 410,000 compounds, 4.5% hits; in the data active means activity change below about -60%; inconclusive means no clear call, values can overlap the other calls; inactive means above about -39%
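After 16 h attachment at 37C, HFF cells received test compound and HCMV-luciferase (1 PFU/cell); reporter luminescence read 72 h later, data normalized against buffer-only and known inhibitor Salinomycin.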
VACV mCherry inh: inhibitors of vaccinia virus infection (mCherry reporter signal) | Vaccinia virus mCherry reporter infection, fluorescence | Potency, µM (doses to about 36.5 µM), without a hit: at the top dose activity change, negative = inhibition, most hits filed as inhibitors | 310,000 compounds, 0.63% hits | AID 720579; calls by dose curve; tested in A549 cells; further: potency means the concentration at half of the fitted maximal effect; nearly all actives have a fitted effect of over 35% in size
An asterisk follows results filed as active; [ ] = dose if it differs, or a comment. Compounds with a hit are over-represented: about 7.8% of the library has one in this group of screens. On the % scale 0 is the no-effect control and ±100 the full control effect.

Screening COc1ccc(-c2nc(Cn3c(SCc4ccc(C)cc4)nc4cccnc43)c(C)o2)cc1OC returned VACV Venus inh -23.8%, Lassa entry inh inconclusive, HCMV antiviral -97.8* and VACV mCherry inh -27.5%.
Screening COc1ccc(NC(=O)C(C2CC2)n2c(=O)c(-c3cc4ccccc4[nH]3)nc3ccccc32)cc1 (stereo not drawn) returned VACV Venus inh inconclusive, HCMV antiviral -96.7* and VACV mCherry inh inconclusive.
CC(C)NC(=O)CCn1c(SCc2c(F)cccc2Cl)nc2c(sc3ccccc32)c1=O was read as VACV Venus inh -9.5%, Lassa entry inh 25.5%[46.1 µM], Marburg entry inh -17.8%[46.1 µM], HCMV antiviral -11.8 and VACV mCherry inh -13.0%.
Cc1ccccc1C(=O)NCC(=O)Nc1ccc(C)c(S(=O)(=O)N2CCCCCC2)c1 was read as HCV inh 8.91µM*, VACV Venus inh -15.6%, Lassa entry inh inconclusive, Marburg entry inh inconclusive, HCMV antiviral -12.4 and VACV mCherry inh -10.9%.
N#C/C(=C/c1cccs1)c1ccccn1 was read as HCV inh inconclusive and HCMV antiviral 70.6.
For CC1CN(S(=O)(=O)c2cc(C(=O)NCCC3=CCCCC3)ccc2Cl)CC(C)O1 (stereo not drawn) the results were HCV inh inconclusive, VACV Venus inh -15.8%, Lassa entry inh inconclusive, Marburg entry inh -25.6%[46.1 µM], HCMV antiviral -81.6* and VACV mCherry inh -9.9%.
`O=C1CCCC2=C1[C@H]1O[C@](CCCCN3C(=O)c4ccccc4C3=O)(Cc3c1ccc1ccccc31)O2` gave Marburg entry inh -22.6%[14.2 µM].
Screening Cc1nnc(SCC(=O)Nc2cccc(S(=O)(=O)N(C)c3ccccc3)c2)s1 returned HCV inh 7.08µM*, VACV Venus inh -21.5%, Lassa entry inh -5.6%, Marburg entry inh -19.5%, HCMV antiviral -6.2 and VACV mCherry inh -4.2%.
For CCC1=NN2C(=N)/C(=C\c3cccn3-c3ccc(Cl)cc3)C(=O)N=C2S1 the results were HCV inh inconclusive, VACV Venus inh 8.5%, Lassa entry inh -11.7%, Marburg entry inh 5.6%[46.1 µM], HCMV antiviral -81.1* and VACV mCherry inh -0.6%.
Screening O=C(CN1N=C(c2ccccc2)CCC1=O)NCc1ccc(F)cc1Cl returned VACV Venus inh -1.1%, Lassa entry inh inconclusive, HCMV antiviral 26.6 and VACV mCherry inh 4.8%.
For COc1ccc(C2c3ccc4ccccc4c3Oc3ncn(CCO)c(=N)c32)cc1OC (stereo not drawn) the results were HCV inh 10µM*, VACV Venus inh inconclusive, Marburg entry inh 6.9% and VACV mCherry inh -2.8%.
Cc1c(C(=O)N2CCCC(c3ccccc3)C2)sc2ncnc(NCCc3ccccn3)c12 (stereo not drawn) was read as VACV Venus inh 2.4% and VACV mCherry inh -13.7%.
Cc1cnc(-n2ncc(C(=O)NCC3CCCN(C)C3)c2C)nc1-c1cccs1 (stereo not drawn) was read as VACV Venus inh -11.2% and VACV mCherry inh -10.3%.
For Cc1cccc(CS(=O)(=O)c2ncc(Cl)c(C(=O)Nc3nnc(C(C)C)s3)n2)c1 the results were HCV inh 11.2µM*, VACV Venus inh -6.3%, Lassa entry inh inconclusive, Marburg entry inh inconclusive, HCMV antiviral -99.9* and VACV mCherry inh -7.2%.
`COc1ccc(S(=O)(=O)N2CCCC(C(=O)Nc3cccc(C(C)=O)c3)C2)cc1` (stereo not drawn) gave HCV inh inconclusive, VACV Venus inh -16.9%, Lassa entry inh 5.2%, Marburg entry inh inconclusive and HCMV antiviral -66.2*.
For c1ccc2c(CNC3CCCCCC3)c[nH]c2c1 the results were HCV inh 8.3%, Lassa entry inh -2.0%, Marburg entry inh 13µM* and HCMV antiviral 10.5.
`O=C(Nc1ccc(-c2nc3cccnc3s2)cc1)c1ccc(Br)o1` gave HCV inh 11.2µM*, VACV Venus inh -21.0%, HCMV antiviral -91.0* and VACV mCherry inh -10.2%.
Screening Cc1ccc(NCC(=O)Nc2cccc(F)c2)cc1S(=O)(=O)N1CCCCCC1 returned HCV inh inconclusive, VACV Venus inh -13.5%, Lassa entry inh inconclusive, Marburg entry inh inconclusive, HCMV antiviral -97.7* and VACV mCherry inh -18.4%.
